# The supplement of paper PMC10849652
# About 8,800 targets were measured; listed, in parts, are those with a hit and a random draw of the rest. About 0.5% of all pairs of compound and target were hits. A number with no mark means an inactive call.
# Experiments:
# Test in all cases: log2 fold change, soluble protein after heating vs DMSO (PISA); higher = thermal stabilisation; K562 lysate, 10 uM; active = over 0.2 and 3.5 SD of the protein, either way, in both replicates (recomputed)
# alvocidib = compound: CN1CC[C@H](c2c(O)cc(O)c3c(=O)cc(-c4ccccc4Cl)oc23)[C@H](O)C1 [alvocidib]
# Summary of the method: (§1)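 Log-two fold change in thermal stability relative to solvent controls is reported from duplicates. For each sample, crude K562 extract from dounce-homogenised pellets in PBS pH 7.4 with 1 mM MgCl2, at 1 mg/mL protein, was treated with 10 μM compound for 30 min. Aliquots heated for 3 min across 48°C-58°C were pooled, brought to 0.5% NP-40 at 4°C and cleared at 21,000xg for 90 min. The supernatant was quantified by TMTpro 16plex LC-MS/MS with channel sums equalised.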
# Tubastatin A = compound: CN1CCc2c(c3ccccc3n2Cc2ccc(C(=O)NO)cc2)C1 [Tubastatin A]
# Summary of the method: as §1
# [1] = compound: CNC(=O)C1=CC=CC=C1NC2=NC(=NC=C2Cl)NC3=C(C=C(C=C3)N4CCOCC4)OC
# Summary of the method: as §1
# defactinib = compound: CNC(=O)c1ccc(Nc2ncc(C(F)(F)F)c(NCc3nccnc3N(C)S(C)(=O)=O)n2)cc1 [defactinib]
# Summary of the method: as §1
# [2] = compound: CNc1nc(-c2ccc3c(N)n[nH]c3c2)cc(N2C[C@@H](C(=O)NC3CCCCC3)CC[C@H]2C)n1
# Summary of the method: as §1
# encorafenib = compound: COC(=O)N[C@@H](C)CNc1nccc(-c2cn(C(C)C)nc2-c2cc(Cl)cc(NS(C)(=O)=O)c2F)n1 [encorafenib]
# Summary of the method: as §1
# [3] = compound: COC(=O)[C@H](CCSC)NC(=O)C1=C(C=C(C=C1)NC[C@H](CS)N)C2=CC=CC=C2
# Summary of the method: as §1
# alisertib = compound: COc1cc(Nc2ncc3c(n2)-c2ccc(Cl)cc2C(c2c(F)cccc2OC)=NC3)ccc1C(=O)O [alisertib]
# Summary of the method: as §1
# [4] = compound: COc1cc2nc(-c3cc(F)ccc3O)nc(N[C@@H]3CNC[C@H]3C(C)(C)O)c2cc1OC
# Summary of the method: as §1
# gefitinib = compound: COc1cc2ncnc(Nc3ccc(F)c(Cl)c3)c2cc1OCCCN1CCOCC1 [gefitinib]
# Summary of the method: as §1
# lapatinib = compound: CS(=O)(=O)CCNCc1ccc(-c2ccc3ncnc(Nc4ccc(OCc5cccc(F)c5)c(Cl)c4)c3c2)o1 [lapatinib]
# Summary of the method: as §1
# pictilisib = compound: CS(=O)(=O)N1CCN(Cc2cc3nc(-c4cccc5[nH]ncc45)nc(N4CCOCC4)c3s2)CC1 [pictilisib]
# Summary of the method: as §1
# crizotinib = compound: C[C@@H](Oc1cc(-c2cnn(C3CCNCC3)c2)cnc1N)c1c(Cl)ccc(F)c1Cl [crizotinib]
# Summary of the method: as §1
# [5] = compound: C[C@H](C1=CC=C(C=C1)C(=O)NC2=C3C=CNC3=NC=C2)N
# Summary of the method: as §1
# duvelisib = compound: C[C@H](Nc1ncnc2nc[nH]c12)c1cc2cccc(Cl)c2c(=O)n1-c1ccccc1 [duvelisib]
# Summary of the method: as §1
# gandotinib = compound: Cc1cc(Nc2cc(CN3CCOCC3)c3nc(C)c(Cc4ccc(Cl)cc4F)n3n2)n[nH]1 [gandotinib]
# Summary of the method: as §1
# tozasertib = compound: Cc1cc(Nc2cc(N3CCN(C)CC3)nc(Sc3ccc(NC(=O)C4CC4)cc3)n2)n[nH]1 [tozasertib]
# Summary of the method: as §1
# doramapimod = compound: Cc1ccc(-n2nc(C(C)(C)C)cc2NC(=O)Nc2ccc(OCCN3CCOCC3)c3ccccc23)cc1 [doramapimod]
# Summary of the method: as §1
# bafetinib = compound: Cc1ccc(NC(=O)c2ccc(CN3CC[C@H](N(C)C)C3)c(C(F)(F)F)c2)cc1Nc1nccc(-c2cncnc2)n1 [bafetinib]
# Summary of the method: as §1
# [6] = compound: Cc1cccc(CC(=O)N2CCc3c2ccc(-c2cn(C)c4ncnc(N)c24)c3F)n1
# Summary of the method: as §1
# UniProt Q5T6F2, sequence (Q5T6F2 whole entry, looked up): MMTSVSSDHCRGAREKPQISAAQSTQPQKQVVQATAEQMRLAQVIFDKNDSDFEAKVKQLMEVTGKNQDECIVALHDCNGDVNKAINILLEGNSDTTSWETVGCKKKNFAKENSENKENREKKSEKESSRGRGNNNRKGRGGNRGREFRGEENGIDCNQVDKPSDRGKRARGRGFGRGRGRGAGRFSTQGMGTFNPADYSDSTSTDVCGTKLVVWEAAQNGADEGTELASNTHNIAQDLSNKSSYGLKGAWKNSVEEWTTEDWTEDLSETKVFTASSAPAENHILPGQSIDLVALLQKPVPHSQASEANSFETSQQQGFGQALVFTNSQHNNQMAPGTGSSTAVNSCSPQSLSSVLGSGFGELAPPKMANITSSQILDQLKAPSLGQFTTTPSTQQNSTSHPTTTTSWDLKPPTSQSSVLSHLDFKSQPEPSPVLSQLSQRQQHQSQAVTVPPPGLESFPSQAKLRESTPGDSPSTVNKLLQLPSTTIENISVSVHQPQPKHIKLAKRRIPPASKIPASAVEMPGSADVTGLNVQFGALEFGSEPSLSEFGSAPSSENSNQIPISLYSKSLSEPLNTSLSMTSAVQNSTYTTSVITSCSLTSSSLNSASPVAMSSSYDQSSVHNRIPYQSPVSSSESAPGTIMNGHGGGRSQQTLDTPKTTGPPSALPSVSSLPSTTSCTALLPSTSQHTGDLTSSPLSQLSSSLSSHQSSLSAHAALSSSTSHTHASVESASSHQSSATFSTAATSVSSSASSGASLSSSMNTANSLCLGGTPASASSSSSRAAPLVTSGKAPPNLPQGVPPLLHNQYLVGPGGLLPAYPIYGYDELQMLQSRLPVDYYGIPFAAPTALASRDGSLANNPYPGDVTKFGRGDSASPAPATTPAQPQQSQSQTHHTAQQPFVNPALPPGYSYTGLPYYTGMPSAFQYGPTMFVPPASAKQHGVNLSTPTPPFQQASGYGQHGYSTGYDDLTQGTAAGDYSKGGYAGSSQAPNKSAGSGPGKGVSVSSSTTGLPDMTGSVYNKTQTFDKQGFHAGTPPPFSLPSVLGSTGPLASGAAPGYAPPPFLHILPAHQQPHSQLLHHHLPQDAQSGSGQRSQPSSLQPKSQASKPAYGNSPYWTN
# UniProt Q7Z3V4, sequence (Q7Z3V4 whole entry, looked up): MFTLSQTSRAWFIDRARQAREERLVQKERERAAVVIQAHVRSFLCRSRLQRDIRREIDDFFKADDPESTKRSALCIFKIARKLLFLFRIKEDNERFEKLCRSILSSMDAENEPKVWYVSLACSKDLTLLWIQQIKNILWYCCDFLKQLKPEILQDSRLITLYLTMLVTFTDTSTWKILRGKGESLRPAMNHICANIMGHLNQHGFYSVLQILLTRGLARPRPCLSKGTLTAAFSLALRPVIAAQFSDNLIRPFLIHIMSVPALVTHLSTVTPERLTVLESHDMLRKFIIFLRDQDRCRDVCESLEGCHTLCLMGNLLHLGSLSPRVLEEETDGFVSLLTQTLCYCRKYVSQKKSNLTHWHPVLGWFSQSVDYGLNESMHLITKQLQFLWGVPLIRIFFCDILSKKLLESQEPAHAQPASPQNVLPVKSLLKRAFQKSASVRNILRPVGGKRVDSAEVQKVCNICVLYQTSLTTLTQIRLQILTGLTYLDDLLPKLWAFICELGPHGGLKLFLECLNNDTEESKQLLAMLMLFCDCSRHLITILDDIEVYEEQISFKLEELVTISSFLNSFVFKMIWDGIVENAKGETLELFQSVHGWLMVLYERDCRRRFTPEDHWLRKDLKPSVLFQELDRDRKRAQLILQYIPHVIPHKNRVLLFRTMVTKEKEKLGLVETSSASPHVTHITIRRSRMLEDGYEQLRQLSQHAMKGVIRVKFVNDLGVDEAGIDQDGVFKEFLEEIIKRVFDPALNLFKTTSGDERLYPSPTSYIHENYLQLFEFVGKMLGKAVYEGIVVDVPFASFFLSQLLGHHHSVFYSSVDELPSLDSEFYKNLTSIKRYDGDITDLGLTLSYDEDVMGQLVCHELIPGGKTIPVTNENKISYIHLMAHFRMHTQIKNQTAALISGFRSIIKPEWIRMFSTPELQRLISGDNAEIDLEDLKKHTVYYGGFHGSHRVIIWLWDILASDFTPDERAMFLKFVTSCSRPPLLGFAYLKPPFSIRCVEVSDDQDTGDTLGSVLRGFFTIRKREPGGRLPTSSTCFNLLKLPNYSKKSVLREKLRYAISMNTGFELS
# UniProt Q15645, sequence (Q15645 whole entry, looked up): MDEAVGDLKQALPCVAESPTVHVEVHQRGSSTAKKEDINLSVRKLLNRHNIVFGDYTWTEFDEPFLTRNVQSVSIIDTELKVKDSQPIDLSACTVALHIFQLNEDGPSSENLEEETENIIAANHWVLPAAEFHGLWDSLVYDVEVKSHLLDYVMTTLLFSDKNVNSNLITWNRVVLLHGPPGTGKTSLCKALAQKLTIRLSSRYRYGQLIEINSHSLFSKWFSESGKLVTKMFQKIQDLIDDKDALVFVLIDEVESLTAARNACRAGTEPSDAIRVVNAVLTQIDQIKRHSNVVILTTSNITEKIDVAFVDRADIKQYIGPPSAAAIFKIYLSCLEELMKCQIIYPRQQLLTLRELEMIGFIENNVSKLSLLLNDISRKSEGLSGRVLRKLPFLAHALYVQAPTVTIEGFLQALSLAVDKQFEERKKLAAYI
# UniProt Q9NUY8, sequence (Q9NUY8 whole entry, looked up): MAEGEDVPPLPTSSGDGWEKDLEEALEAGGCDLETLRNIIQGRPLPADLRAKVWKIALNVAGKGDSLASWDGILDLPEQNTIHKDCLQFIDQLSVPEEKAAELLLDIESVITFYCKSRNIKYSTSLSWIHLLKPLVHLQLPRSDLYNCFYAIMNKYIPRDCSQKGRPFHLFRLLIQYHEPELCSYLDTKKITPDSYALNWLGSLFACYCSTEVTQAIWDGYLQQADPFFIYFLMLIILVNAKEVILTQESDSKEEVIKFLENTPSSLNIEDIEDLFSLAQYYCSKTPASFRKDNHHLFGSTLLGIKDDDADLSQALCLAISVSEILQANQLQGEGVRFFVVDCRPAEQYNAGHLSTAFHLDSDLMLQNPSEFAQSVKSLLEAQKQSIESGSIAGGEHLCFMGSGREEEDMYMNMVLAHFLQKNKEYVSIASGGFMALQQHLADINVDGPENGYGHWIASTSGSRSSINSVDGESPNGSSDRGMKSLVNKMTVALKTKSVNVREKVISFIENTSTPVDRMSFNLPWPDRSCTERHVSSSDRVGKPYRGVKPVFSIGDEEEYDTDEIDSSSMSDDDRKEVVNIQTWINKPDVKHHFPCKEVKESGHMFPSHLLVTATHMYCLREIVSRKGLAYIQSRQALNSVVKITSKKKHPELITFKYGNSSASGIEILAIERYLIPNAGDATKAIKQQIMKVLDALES
# UniProt Q14139, sequence (Q14139 whole entry, looked up): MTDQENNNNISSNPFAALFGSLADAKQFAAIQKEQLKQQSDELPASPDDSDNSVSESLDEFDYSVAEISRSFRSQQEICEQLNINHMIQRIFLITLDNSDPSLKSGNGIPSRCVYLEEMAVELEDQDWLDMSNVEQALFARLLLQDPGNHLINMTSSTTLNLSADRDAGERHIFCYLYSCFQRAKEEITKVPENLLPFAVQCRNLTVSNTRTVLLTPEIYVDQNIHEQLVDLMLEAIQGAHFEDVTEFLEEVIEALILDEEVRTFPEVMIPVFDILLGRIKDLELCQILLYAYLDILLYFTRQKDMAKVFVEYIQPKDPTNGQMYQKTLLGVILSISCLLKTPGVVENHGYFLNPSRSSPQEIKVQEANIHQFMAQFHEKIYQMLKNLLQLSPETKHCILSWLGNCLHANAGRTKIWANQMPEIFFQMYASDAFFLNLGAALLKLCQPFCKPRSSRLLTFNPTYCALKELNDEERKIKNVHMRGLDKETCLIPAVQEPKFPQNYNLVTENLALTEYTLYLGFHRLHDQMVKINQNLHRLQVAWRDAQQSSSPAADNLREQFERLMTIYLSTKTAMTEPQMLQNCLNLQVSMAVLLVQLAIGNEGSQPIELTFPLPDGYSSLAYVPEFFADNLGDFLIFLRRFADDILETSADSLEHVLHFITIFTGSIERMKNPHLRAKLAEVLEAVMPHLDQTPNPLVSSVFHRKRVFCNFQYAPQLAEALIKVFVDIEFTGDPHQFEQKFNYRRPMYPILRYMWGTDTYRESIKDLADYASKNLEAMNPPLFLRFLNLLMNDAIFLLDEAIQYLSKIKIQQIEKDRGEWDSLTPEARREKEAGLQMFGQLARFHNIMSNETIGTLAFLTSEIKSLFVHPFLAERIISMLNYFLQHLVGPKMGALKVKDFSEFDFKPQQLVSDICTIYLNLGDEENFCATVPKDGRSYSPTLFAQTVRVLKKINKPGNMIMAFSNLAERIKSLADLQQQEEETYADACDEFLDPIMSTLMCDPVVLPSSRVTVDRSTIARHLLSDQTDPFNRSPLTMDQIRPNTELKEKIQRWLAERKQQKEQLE
# UniProt P42166, sequence (P42166 whole entry, looked up): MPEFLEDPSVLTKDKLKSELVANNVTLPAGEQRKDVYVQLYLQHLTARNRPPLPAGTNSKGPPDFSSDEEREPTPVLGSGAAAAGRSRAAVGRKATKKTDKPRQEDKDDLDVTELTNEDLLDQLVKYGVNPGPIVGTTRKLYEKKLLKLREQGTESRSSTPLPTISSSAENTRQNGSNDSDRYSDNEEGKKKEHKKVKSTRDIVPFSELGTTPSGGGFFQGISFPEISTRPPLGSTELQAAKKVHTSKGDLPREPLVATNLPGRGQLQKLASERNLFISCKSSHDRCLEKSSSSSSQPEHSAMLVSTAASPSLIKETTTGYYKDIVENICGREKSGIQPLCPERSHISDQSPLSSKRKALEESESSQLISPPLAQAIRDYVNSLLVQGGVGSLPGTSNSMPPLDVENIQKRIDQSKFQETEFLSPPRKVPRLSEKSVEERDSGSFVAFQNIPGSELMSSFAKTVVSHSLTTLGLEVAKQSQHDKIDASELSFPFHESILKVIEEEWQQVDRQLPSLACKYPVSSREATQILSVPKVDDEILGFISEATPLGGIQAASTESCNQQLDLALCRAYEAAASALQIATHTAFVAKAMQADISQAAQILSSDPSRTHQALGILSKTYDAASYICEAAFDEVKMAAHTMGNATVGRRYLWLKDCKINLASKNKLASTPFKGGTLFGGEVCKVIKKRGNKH
Target,log2 fold change (alvocidib),log2 fold change (Tubastatin A),log2 fold change [1],log2 fold change (defactinib),log2 fold change [2],log2 fold change (encorafenib),log2 fold change [3],log2 fold change (alisertib),log2 fold change [4],log2 fold change (gefitinib),log2 fold change (lapatinib),log2 fold change (pictilisib),log2 fold change (crizotinib),log2 fold change [5],log2 fold change (duvelisib),log2 fold change (gandotinib),log2 fold change (tozasertib),log2 fold change (doramapimod),log2 fold change (bafetinib),log2 fold change [6]
TRIP13 (UniProt Q15645),0.018,-0.159,0.014,0.07,-0.049,0.03,0.114,0,0.014,-0.036,-0.015,0.014,-0.028,0.039,-0.01,-0.187,0.005,0.026,-0.029,-0.045
UBXN6 (UniProt Q9BZV1),0.014,-0.087,0.03,-0.019,0.055,0.042,0.104,0.017,0.006,0.006,-0.075,-0.048,0.004,-0.014,-0.028,-0.018,0.008,0.017,0.033,-0.023
TMPO (UniProt P42166),-0.196,-0.145,0.002,0.028,-0.003,0.011,0.174,-0.024,0.012,0.011,0.018,-0.012,0.016,-0.179,0.023,-0.048,0.016,-0.017,-0.021,0.034
UBE3C (UniProt Q15386),0,-0.084,0.023,0.033,0.024,0.076,-0.145,0.022,0,-0.026,-0.004,-0.029,-0.055,-0.039,0.007,-0.075,0,0.038,-0.036,0.021
UBE4A isoform 2 (UniProt Q14139),0,-0.087,0.029,0.011,-0.073,0.018,-0.102,0.018,0.013,-0.041,-0.019,-0.007,-0.059,-0.009,0.016,-0.15,0,0.004,-0.054,0.043
UBAP2 (UniProt Q5T6F2),-0.081,0.026,-0.026,-0.003,0.005,0.033,-0.021,0.005,0.011,0.014,-0.04,-0.079,0.091,-0.173,-0.003,0.095,-0.02,-0.097,-0.066,0.061
TOE1 (UniProt Q96GM8),-0.01,-0.136,0.027,0.019,-0.044,-0.034,0.165,-0.041,-0.011,-0.047,0.002,-0.057,0.003,-0.023,0.052,-0.016,0.059,-0.04,0.047,0.059
TBC1D23 (UniProt Q9NUY8),0,-0.076,0.025,-0.006,0.05,-0.009,-0.019,-0.014,0.002,-0.006,-0.007,-0.016,-0.031,-0.033,-0.012,0.03,0.034,0.017,-0.027,0.048
TUT4 (UniProt Q5TAX3),-0.022,-0.1,-0.001,0.002,0.039,0.059,0.125,0.01,-0.014,-0.007,-0.003,-0.041,0,-0.064,0.006,-0.001,0.047,-0.023,-0.039,0.15
UBE3B (UniProt Q7Z3V4),-0.07,-0.134,0.136,0.028,0.008,0.102,-0.047,0,0.006,0.044,-0.019,0.025,-0.027,-0.174,0.136,-0.17,-0.005,0.083,-0.082,0.203
TMEM97 (UniProt Q5BJF2),-0.081,0.114,-0.016,-0.021,0.091,-0.008,-0.042,-0.026,0.014,-0.017,-0.052,-0.004,0.113,-0.277 (active),0.014,0.17,-0.013,-0.127,-0.015,0.12
TDRKH (UniProt Q9Y2W6),-0.017,-0.064,0.019,0.033,0.042,0.007,0.008,-0.049,0.04,0.001,-0.069,-0.036,-0.083,-0.061,-0.028,0.062,0.081,-0.043,0.02,0.074
TGOLN2 isoform 7 (UniProt O43493),-0.053,0.003,-0.052,0.005,0.045,0.014,-0.031,-0.059,0.02,-0.048,-0.007,0.001,0.045,-0.051,0.021,0.034,-0.065,-0.03,0.032,0.034
TPM1 (UniProt H7BYY1),0.027,0.092,0.007,0,0.022,0.056,-0.023,-0.048,-0.04,0.076,0.028,0.042,0.096,0.063,-0.004,-0.118,0.012,-0.025,0.026,-0.158
TCP11L1 (UniProt Q9NUJ3),-0.098,-0.006,0.029,0.023,-0.064,0.006,-0.064,-0.022,0.032,-0.001,-0.008,-0.028,-0.022,-0.204,-0.024,0.066,-0.069,-0.017,-0.007,0.146
THOC5 (UniProt Q13769),-0.027,-0.025,-0.021,-0.008,-0.016,0.005,0.062,0.059,0.006,-0.018,-0.036,-0.007,-0.011,-0.024,-0.009,-0.021,-0.01,0.02,-0.009,0.035
